Test results taken from PubChem BioAssay (NCI).
About 83,000 compounds went through this panel and 20% of them were active in at least one assay; those are over-represented in the sample as a whole.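 Step 1: grow cells in 96-well plates. Step 2: add test compound at a single concentration. Step 3: incubate 48 h. Step 4: record percent growth.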 Active and inactive are the calls of the source. The calls were made as follows: active = growth percent below 10; inactive = the rest.

How the values were obtained:
Assay in all cases: NCI-60 one-dose screen, 48 h (100 = growth as untreated, 0 = no growth, -100 = all killed)
Conditions in all cases: 10 µM unless noted
[1] = test system: HCT-15 colon
[2] = test system: HT29 colon
[3] = test system: SNB-75 CNS
[4] = test system: SNB-19 CNS
[5] = test system: U251 CNS
[6] = test system: SK-MEL-5 melanoma
[7] = test system: UACC-62 melanoma
[8] = test system: LOX IMVI melanoma
[9] = test system: SK-MEL-28 melanoma
[10] = test system: SK-MEL-2 melanoma
[11] = test system: EKVX NSCLC
[12] = test system: SN12C renal
[13] = test system: UO-31 renal
[14] = test system: TK-10 renal
[15] = test system: ACHN renal
[16] = test system: CAKI-1 renal
[17] = test system: A498 renal
[18] = test system: CCRF-CEM leukemia
[19] = test system: MOLT-4 leukemia
[20] = test system: PC-3 prostate

Measured: growth

CCN(CC)c1ccc2c(c1)Oc1nc(N)c(C#N)c(N)c1C2Sc1ccc(F)cc1 (stereo not given)
active: [1] -84.8% | [2] -42.4% | [3] -3.74% | [4] -94.9% | [5] -73.4% | [6] -96.2% | [7] -52.5% | [8] -92.6% | [9] -62% | [10] -61.3% | [11] -85.8% | [12] -77.8% | [13] -99.5% | [14] -33.6% | [15] -91% | [16] -81.9% | [17] -1.93% | [18] -23% | [19] -12.8%

COc1cc(-c2nc(SC(C)C)n(C(C)C)c(=O)c2C#N)ccc1OCc1ccccc1
inactive: [1] 73.8% | [2] 91.2% | [3] 82.4% | [4] 83.8% | [5] 32.7% | [20] 73.1% | [8] 62.1% | [9] 96.8% | [11] 81.3% | [12] 16.2% | [13] 56.8% | [14] 42.1% | [15] 32.5% | [16] 54.8% | [18] 33% | [19] 22.1%

CNC(=O)c1cc(Oc2ccc3nc(NC(=O)c4ccc(N5CCOCC5)c(C(F)(F)F)c4)sc3c2)ccn1
inactive: [1] 51.5% | [2] 48.5% | [3] 96.2% | [4] 86.6% | [5] 65.6% | [20] 59% | [6] 28.8% | [8] 76.3% | [9] 86.1% | [11] 78.7% | [12] 90.4% | [13] 54.7% | [14] 127% | [15] 91.5% | [16] 87.2% | [18] 75.6% | [19] 75.8%

O=C1/C(=C/C=C/c2ccco2)SC(=S)N1c1ccccc1
inactive: [1] 56.9% | [2] 83.6% | [3] 101% | [4] 86.3% | [5] 49.8% | [20] 71.3% | [7] 70.7% | [8] 26% | [9] 79.9% | [11] 81.2% | [12] 79.1% | [13] 42.9% | [14] 95.5% | [15] 67.3% | [16] 86.8% | [18] 41.3% | [19] 60.2%

Cc1ccc(N2C(=O)/C(=C/C=C/c3ccco3)SC2=S)cc1
inactive: [1] 88.4% | [2] 102% | [3] 98.1% | [4] 92.4% | [5] 93.8% | [20] 73.3% | [7] 89% | [8] 96.2% | [9] 95.8% | [11] 95.4% | [12] 91.4% | [13] 84% | [14] 117% | [15] 101% | [16] 90.4% | [18] 61.2%
active: [19] 9.93%

COc1ccc(/C=C/C(=O)c2cc(S(N)(=O)=O)c(OC)cc2OC)cc1
inactive: [1] 42.6% | [2] 102% | [3] 71.4% | [4] 81% | [5] 68.7% | [20] 42.9% | [7] 76.8% | [8] 52.2% | [9] 40.9% | [11] 92.1% | [12] 61.1% | [13] 72.4% | [14] 92.9% | [15] 81.1% | [16] 63.5% | [18] 55.7% | [19] 71.1%

O=c1[nH]c(Sc2sc3ccc(Cl)cc3c2CBr)nc(=S)[nH]1
inactive: [1] 21.2% | [2] 91.4% | [3] 54% | [4] 60.7% | [5] 38.7% | [6] 35.1% | [8] 25.9% | [9] 28.4% | [11] 40.2% | [12] 41.8% | [13] 19.9% | [14] 46.2% | [15] 26.7% | [16] 13.7% | [18] 18% | [19] 17.5%
active: [7] 1.82% | [10] 7.23% | [17] 5.73%

COc1cc2oc(-c3cccc(C(=O)N[C@@H](CC(C)C)C(=O)OC(C)(C)C)c3)cc(=O)c2c(OC)c1OC
inactive: [1] 36.9% | [2] 83.7% | [3] 80.9% | [4] 78.3% | [5] 76.1% | [20] 58.4% | [6] 74.1% | [8] 46.5% | [9] 95.9% | [10] 81.6% | [11] 89.7% | [12] 57% | [13] 39.6% | [14] 95% | [15] 69.7% | [16] 53.6% | [17] 96.7% | [18] 40.2% | [19] 62.1%

Cc1cc(C)c(N2C(=O)CC(Nc3ccc(Cl)cc3Cl)C2=O)c(C)c1 (stereo not given)
inactive: [1] 102% | [2] 107% | [3] 93% | [4] 98.5% | [5] 104% | [20] 94.8% | [6] 103% | [8] 96% | [9] 102% | [12] 98.2% | [13] 85.9% | [14] 109% | [15] 103% | [16] 87.6% | [18] 105% | [19] 103%

Cc1ccc(-c2nnc(SCc3ccc(O)c4ncccc34)n2-c2ccccc2)cc1
inactive: [2] 36% | [9] 23% | [11] 10.7% | [12] 15.1% | [17] 26%
active: [1] 6.13% | [3] -5.25% | [4] 9.09% | [5] -2.5% | [6] -28.2% | [7] -27.7% | [8] 3.35% | [10] -0.952% | [13] -12.8% | [14] 7.85% | [15] 8.47% | [16] 9.59% | [18] 8.76% | [19] 8.15%

CC(=O)c1ccc(Nc2nc(SCC(C)C)nc(-c3ccccc3)c2C#N)cc1
inactive: [1] 95.3% | [2] 106% | [3] 93.3% | [4] 38.5% | [5] 32.4% | [20] 104% | [6] 99.7% | [8] 86.9% | [9] 101% | [11] 88.6% | [12] 95.9% | [13] 111% | [14] 98.4% | [15] 47.8% | [16] 69.6% | [17] 107% | [18] 102% | [19] 102%

CC1=NC2=NC(=O)/C(=C3/N=C(C)C=C(c4ccccc4)N3N)NN2C(c2ccccc2)=C1
inactive: [1] 107% | [2] 109% | [3] 116% | [4] 96.3% | [5] 105% | [20] 96.7% | [6] 99.1% | [8] 102% | [10] 108% | [11] 83.8% | [12] 100% | [13] 78.6% | [14] 168% | [15] 101% | [16] 83.2% | [17] 127% | [18] 109% | [19] 104%

CC(O)c1cc2ccccc2c(=O)o1 (stereo not given)
inactive: [1] 103% | [2] 105% | [3] 110% | [4] 99.6% | [5] 103% | [20] 95.2% | [6] 97% | [8] 97.3% | [9] 101% | [11] 102% | [12] 101% | [13] 89.9% | [14] 105% | [15] 102% | [16] 91.5% | [19] 107%
active: [18] 1.19%

NS(=O)(=O)c1ccc(Nc2nc(SCc3ccccc3)nc3ccccc23)cc1
inactive: [1] 39.1% | [2] 41% | [3] 70.5% | [4] 78.2% | [5] 60.1% | [20] 54.1% | [6] 49.8% | [8] 52.3% | [9] 91.6% | [11] 77.7% | [12] 65.1% | [13] 46.9% | [14] 81.5% | [15] 62% | [16] 49.1% | [17] 48.5% | [18] 41.8% | [19] 43.9%

Cc1ccc(-c2nn(-c3ccccc3)cc2/C=C/C(=O)c2ccc(NC(=O)CCCCCCC(=O)NO)cc2)cc1
inactive: [1] 68% | [2] 61.4% | [3] 102% | [4] 81.9% | [5] 79.2% | [6] 91.7% | [7] 53.3% | [8] 62.2% | [9] 89% | [10] 88.2% | [11] 85.8% | [12] 73.5% | [13] 52.2% | [14] 70.2% | [15] 87.9% | [16] 58.1% | [17] 58.2% | [18] 38.8% | [19] 38.5%

CNC(=O)c1cc(Oc2ccc3nc(NC(=O)c4cccc(OC(F)(F)F)c4)sc3c2)ccn1
inactive: [1] 81.7% | [2] 86% | [3] 45.5% | [4] 81.3% | [5] 84.3% | [20] 73% | [7] 78.4% | [8] 85.2% | [9] 85.3% | [11] 79.6% | [12] 78.7% | [13] 95.7% | [14] 101% | [15] 75.2% | [16] 73.9% | [18] 71.2% | [19] 73.3%

COc1cc(OC)c(/C=C/S(=O)(=O)Cc2ccc(OC)c(NCC(=O)NO)c2)c(OC)c1
inactive: [1] 12.9% | [3] 27.6% | [4] 18.5% | [5] 13.4% | [20] 22.7% | [11] 34.4% | [12] 19.2% | [13] 35.4% | [14] 65% | [15] 27.9% | [16] 25.7% | [18] 14.8% | [19] 16.5%
active: [2] 5.84% | [6] -30.6% | [8] 8.14% | [17] -11.7%
